Screening data from PubChem BioAssay.
Mito fusion act: mitochondrial division inhibition or fusion activation. S. cerevisiae fusion-defective mutant growth rescue, CellTiterGlo 48 h. Potency, µM (titrated, usually from 46.1 µM), without a hit: at the top dose growth rescue (activation), hits mostly activators. 320,000 compounds, 0.23% hits; further: % of control where 0% means no effect; nearly all actives have a fitted effect of over 45% in size
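Compounds are tested for their ability to restore growth of mitochondrial fusion-defective yeast strains at non-permissive 37C in YPEG medium over 48 hours. Viability is quantified by luciferase luminescence.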
gsp agonist: activates gsp, the McCune-Albright syndrome mutation; gsp mutant cells, cAMP HTRF, 30 min; Potency, µM (top dose mostly 76.9 µM), without a hit: top-dose activation (cAMP increase), most hits filed as activators; 340,000 compounds, 0.13% hits; AID 624287; active means well fitted activation curve with a large enough effect; inconclusive means small, poorly fitted or top-dose-only effect, or another doubt; inactive means no such curve, though single readings can be large or run the other way; cell line not stated here;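 further: phosphodiesterase inhibitor Ro 20-1724 added with compounds to block cAMP breakdown; nearly all actives have a fitted effect of over 60% in size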
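Cells stably selected in G418 were plated at 2000/well, grown 16-24 hr, then given compounds in DMSO with the PDE inhibitor […] (300 uM solution added) for 30 min at 37C; cAMP was read by HTRF.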
12-LOX inh: blocks human arachidonate 12S-lipoxygenase | P18054 | 580,000 compounds, 1.1% hits | AID 1671190 | purified 12hLO, xylenol orange hydroperoxide absorbance | Potency, µM (titrated, usually from 108 µM), for inactives: top-dose activity change, negative = inhibition, hits mostly inhibitors; further: on the % scale 0 is the no-effect control and ±100 the full control effect
Target sequence (P18054 whole entry, looked up): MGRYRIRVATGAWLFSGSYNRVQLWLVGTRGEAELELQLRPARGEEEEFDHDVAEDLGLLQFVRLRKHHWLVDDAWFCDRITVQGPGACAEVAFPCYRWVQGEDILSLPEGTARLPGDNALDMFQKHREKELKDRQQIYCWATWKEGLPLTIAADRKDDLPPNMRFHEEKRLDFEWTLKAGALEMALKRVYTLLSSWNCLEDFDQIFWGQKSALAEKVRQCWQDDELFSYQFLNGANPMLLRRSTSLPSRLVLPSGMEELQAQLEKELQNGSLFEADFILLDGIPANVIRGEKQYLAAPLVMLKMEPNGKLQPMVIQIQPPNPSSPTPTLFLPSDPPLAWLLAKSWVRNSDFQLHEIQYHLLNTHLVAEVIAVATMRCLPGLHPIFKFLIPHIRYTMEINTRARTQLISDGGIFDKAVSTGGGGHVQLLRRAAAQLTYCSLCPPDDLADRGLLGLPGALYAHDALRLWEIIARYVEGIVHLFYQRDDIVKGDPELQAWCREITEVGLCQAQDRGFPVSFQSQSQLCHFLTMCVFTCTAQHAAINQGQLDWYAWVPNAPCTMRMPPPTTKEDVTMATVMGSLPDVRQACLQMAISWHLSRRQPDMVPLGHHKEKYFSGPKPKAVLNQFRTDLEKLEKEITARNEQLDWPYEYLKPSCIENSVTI
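Purified human 12hLO at 150 nM in 25 mM Hepes, 0.01% Triton X-100, pH 7.0, preincubated 15 min at room temperature with compound. Reaction started with 40 uM arachidonic acid, 30 min at room temperature. Hydroperoxide measured by Fe-xylenol orange, 573/405 nm absorbance ratio.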
FUS suppressor: rescues growth of FUS-expressing yeast. S. cerevisiae FUS-expressing, growth rescue, OD600, 24 h. Potency, µM (top dose mostly 76.6 µM), usual class: activators. 390,000 compounds, 0.24% hits;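 further: plate controls were DMSO vehicle for no effect and reference control for full effect; nearly all actives have a fitted effect of over 55% in size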
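Galactose (2%) drives FUS expression in yeast precultured in raffinose; seeding density OD 0.005. Test compounds incubated 24hr at 30C and 99% humidity before absorbance at 600 nm was measured.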
gsp antagonist: antagonists of gsp mutant (McCune-Albright syndrome); gsp-mutant cells, cAMP HTRF, 30 min; Potency, µM (series often up to 76.9 µM), inactives show top-dose activity change, negative = inhibition, actives largely listed as inhibitors; 340,000 compounds, 0.4% hits; AID 624288; calls by dose curve; cell line not stated here;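 further: intracellular cAMP measured with PDE inhibitor Ro 20-1724 present during compound exposure; on the % scale 0 is the no-effect control and ±100 the full control effect; nearly all actives have a fitted effect of over 65% in size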
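G418-selected cells were plated in DMEM/10% FBS for 16-24 h at 37C, then treated with compounds plus the PDE inhibitor […] (300 uM solution added) for 30 min at 37C. Intracellular cAMP was measured by HTRF after 30 min lysis at room temperature.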
An asterisk follows results filed as active; i = inactive; ? = inconclusive; / = no result shown; ! = not active in a repeat; [ ] = dose if it differs, or a comment. In the library only some 1.6% were active in any assay of this set; here they are far more common. Unless noted, the call rests on the fitted dose curve; in most records, active means well fitted curve in the direction sought with a large enough effect; inconclusive means small, poorly fitted or top-dose-only effect, or another doubt; inactive means no such curve, though single readings can be large; an effect the other way counts as inactive or inconclusive. Potency means the concentration at half of the fitted maximal effect.

SMILES	Mito fusion act	gsp agonist	12-LOX inh	FUS suppressor	gsp antagonist
O=C(c1ccc2c(c1)N(Cc1ccc(Cl)cc1)C(=O)c1ccccc1S2(=O)=O)N1CCc2ccccc21	/	/	-6%	7.9µM*	/
Cc1ccc(C(=O)OCC(=O)N2CCc3ccccc32)cc1S(=O)(=O)N1CCCCC1	/	/	3%	/	/
CCOC(=O)c1nn(-c2ccc(C)cc2)c(=O)c2c(N)scc12	6%	9%	25µM*	i	7%
CN1CC2(CCN(Cc3cn[nH]c3-c3ccc(F)cc3)CC2)CC1C(=O)N1CCOCC1 (configuration not stated)	/	/	53%	/	/
CN1CCOc2c(C(=O)NCCc3cnc[nH]3)cc(-c3cccc4[nH]ccc34)cc21	/	/	48%[176 µM]	/	/
CC(C)(C)C(=O)NC(=S)NNC(=O)c1sc2ccccc2c1Cl	-26%	-56%	/	i	50µM*
COC(=O)c1ccc(N2NC(=O)/C(=C/c3ccc(OC)c(OC)c3)C2=O)cc1	-8%	-10%	2%	i	-4%
CN(C)c1nc2c(Br)c(Br)c(Br)c(Br)c2[nH]1	4.1µM*	/	/	/	/
N=C1/C(=C\c2ccc(-c3cccc(C(=O)O)c3)o2)C(=O)N=C2SC=C(c3ccccc3)N12	5%	-21%	40µM*	i	-28%
S=c1[nH]cnc2scc(-c3ccc(Br)cc3)c12	1%	21%	-12%	i	-6%
Cc1cc2cc(CN3C(=O)c4ccccc4C3=O)ccc2n1C	-2%	32µM*	-1%	i	21%
COc1cccc([S+](=O)([O-])N2CCn3c(nn(-c4cccc(Cl)c4)c3=O)C2)c1	/	/	6.3µM*	/	/
O=C(Nc1ccccc1SC(=O)c1ccccc1)c1ccccc1	/	0%	5.6µM*	i	/
CC1=C[C@@H](CN2CCC[C@H]2CO)[C@H](C(C)C)C[C@H]1Cc1nnc(-c2ccc(N(C)C)cc2)o1	/	/	107%	/	/
O=C1NC2(CCCN(Cc3ccccc3)C2)Oc2ccccc21 (configuration not stated)	/	/	11%[176 µM]	/	/
CC1=C(C(=O)OC(C)C)C(c2ccc(C(F)(F)F)cc2)NC(=O)N1 (configuration not stated)	/	/	-4%	/	/
Cc1ccc(-c2nnc([C@H]3CCN(Cc4cccc(C#N)c4)C3)o2)cc1	/	/	69%[176 µM]	/	/
CC(NC(=O)c1cccs1)c1ccccc1 (configuration not stated)	/	-53%	?	i	-7%
C#CCOCCOCCOCCNc1nc(N2CCN(C(=O)CCCCCCCCCCNC(=O)[C@H]([C@@H](C)CC)n3cc(CCCCCN)nn3)CC2)nc(N2CCN(C(=O)CCCCCCCCCCNC(=O)[C@@H]([C@H](C)O)n3cc(C)nn3)CC2)n1	-6%	/	/	13µM*	9%
CC(=O)c1c(N2CCN(c3ccccn3)CC2)nc(=S)n(-c2ccccc2)c1C	1%	-16%	?	i	-15%
CSc1ccc(CNCCCOC(C)C)cc1	/	/	18%	/	/
S=C(Nc1ccccn1)Nc1ccccc1Cl	0%	-6%[15.4 µM]	35µM*	i	1%
CCN1C(=NCCc2ccc(Br)cc2)N[C@@H](c2ccccc2)[C@H](C(=O)OC)[C@H]1C	-1%	/	45µM*	i	2%
c1cc(N2CCCC2)ccc1C(c1nnnn1C1CCCCC1)N1CCOCC1 (configuration not stated)	0%	-3%	-13%	40µM*	-7%
C=CCSc1ccccc1C(=O)Nc1ncn[nH]1	6%	11%	?	i	4%
SMILES	Mito fusion act	gsp agonist	12-LOX inh	FUS suppressor	gsp antagonist
Cc1cc(C)cc(C(=O)Nc2ccc(Cl)cc2C(F)(F)F)c1	/	/	-10%	/	/
NS(=O)(=O)c1ccc(CCNC(=O)C2CCN(S(=O)(=O)c3ccccc3)CC2)cc1	4%	17%[15.4 µM]	0%	i	3%
N#Cc1c(-c2ccncc2)c2c([nH]c1=S)CCCC2	-1%	-2%	20µM*	i	-4%
Cc1cccc(CNc2ccnc(-c3ccoc3)n2)c1	/	/	20µM*	/	/
COC(=O)c1cc(COC(=O)c2cccnc2SC)oc1C	-4%	-2%	40µM*	i	-28%
COc1ccc(C(=O)COC(=O)COc2ccc(F)cc2Cl)cc1OC	/	/	-3%	/	/
Cc1cc(C)c(C#N)c(SCc2ccc(C(=O)O)cc2)n1	6%	-3%	13%	i	40µM*
Cc1ccc(N2C(=O)/C(=C/c3cccnc3)SC2=S)cc1	1%	4%[15.4 µM]	3%	i	3%
Cc1nnc(N2C(=O)C(=O)/C(=C(/O)c3ccc4c(c3)OCCO4)C2c2cccc([N+](=O)[O-])c2)s1 (configuration not stated)	/	12%	?	?	/
CSc1nsc2nc(=O)c(/C=C3\C=Nc4ccccc43)c(N)n12	1%	-4%	0%	i	32µM*
Cc1ccc(C)c(C(=O)OCC(=O)Nc2cccc(S(=O)(=O)N3CCCCC3)c2)c1	5%	5%	285%	?	25µM*
S=C(NCCc1ccccc1)N/N=C/c1ccccc1Br	/	/	35µM*	/	/
COc1cccc(CNC[C@H]2O[C@H](Cc3cc(-c4ccccn4)on3)CC[C@@H]2O)c1	/	/	23%[176 µM]	/	/
O=S(=O)(c1ccc(F)cc1)N1CCN(Cc2ncc(-c3ccc(F)cc3)o2)CC1	/	/	-3%	/	/
NC(=O)NCCC1=CCCCC1	0%	-77%	-24%	i	9%
CC(C)C(Sc1nnc(-c2cccnc2)o1)C(=O)NCc1cccnc1 (configuration not stated)	/	/	-30%	/	/
CC(C)(C)C1CCc2onc(C(=O)N3CCCCCC3)c2C1 (configuration not stated)	/	/	17%	/	/
O=C(CCc1ccsc1)N(Cc1ccncc1)C1CC1	/	/	6%	/	/
O=S(=O)(O)c1cc(Cl)cc(N=Nc2ccc(O)cc2O)c1O	/	12%	45µM*	/	-10%
Fc1cccc(/C=N/Nc2ccc(Cl)nn2)c1	/	-1%	0%	i	?
CN1CCN(C(=O)c2cccnc2-c2nc3ccccc3s2)CC1	/	/	32µM*	/	/
CC(Nc1ccc(N2CCOCC2)cc1)c1nc2scc(-c3cccs3)c2c(=O)[nH]1 (configuration not stated)	/	/	35µM*	/	/
O=C(Nc1ccccc1)c1nnsc1S(=O)c1ccc(Cl)cc1 (configuration not stated)	-29%	-21%	14µM*	i	-1%
CC(=O)N1CCN(Cc2nnc(C(C)(C)C)o2)CC1	/	/	49%	/	/
C/C(=C\C(=O)c1ccc(C)o1)Nc1ccc(C(=O)O)cc1C	-4%	-29%	25µM*	i	-8%
SMILES	Mito fusion act	gsp agonist	12-LOX inh	FUS suppressor	gsp antagonist
Cc1nn(-c2ccccc2)c(C)c1NC(=O)COc1ccccc1C#N	/	-82%	5%	i	/
Cc1ccn(-c2cc(O)c(-n3ccc(C)n3)cc2O)n1	7%	25%	2.8µM*	i	-11%
Cc1ccc(C(=O)NC2CC2)cc1NC(=O)CC1C=CCC1 (configuration not stated)	/	/	-2%	/	/
CC(C)(C)c1ccc(C(=O)NC(=S)NCC2CCCO2)cc1 (configuration not stated)	8%	25%[15.4 µM]	7.9µM*	i	2%
Cn1c(=O)c2[nH]c(N=NN3CCCCC3)nc2n(C)c1=O	/	?	-11%	i	7%
O=C(c1ccc(F)cc1)c1ccc(N2CCCC2)cc1	0%	9%	32µM*	i	?
COc1ccc(CNC(=O)CN2C(=O)CN(C(=O)NCc3ccccc3)c3ccccc32)cc1	/	/	3%	/	/
